# Assay results: PMC7862700, “An all-to-all approach to the identification of sequence-specific readers for epigenetic DNA modifications on cytosine”
# Experiments:
# Assay in all cases: DAPPL (digital affinity profiling via proximity ligation, sequencing); 10 mM Tris-HCl pH 7.5, 50 mM NaCl, 1 mM DTT, 4% glycerol, room temperature, 30 min; GST-TFs on glutathione beads, 16-mer random dsDNA library, 0.1% formaldehyde crosslink after washing; high values mean tight binding
# [1] = target: T1, FEV (Homo sapiens, UniProt Q99581 1-238); conditions: protein: recombinant; tags: N-terminal GST; dsDNA, one strand shown
# T1 sequence: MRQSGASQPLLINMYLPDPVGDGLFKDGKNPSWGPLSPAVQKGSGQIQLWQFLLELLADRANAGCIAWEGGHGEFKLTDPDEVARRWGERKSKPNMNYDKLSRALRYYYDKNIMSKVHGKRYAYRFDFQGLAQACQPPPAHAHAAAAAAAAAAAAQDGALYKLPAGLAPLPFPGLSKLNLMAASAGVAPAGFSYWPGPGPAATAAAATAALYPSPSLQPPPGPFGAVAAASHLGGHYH
# Procedure, shortened: (§1)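 Pools were built from human transcription factors expressed in yeast as GST fusions, captured on glutathione beads and DNA-barcoded, along with a tag-only sample. Incubation with 200 nmole of a 16-mer random double-stranded DNA library lasted 30 min at room temperature in Tris/NaCl/DTT/glycerol buffer, and was followed by washing, 0.1% formaldehyde crosslinking, proximity ligation, PCR amplification and Illumina NextSeq500 sequencing. Binding signal is the quotient of each hexamer's read frequency for a factor and its frequency for the tag-only sample.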
# [2] = target: ETV5 (Homo sapiens, UniProt P41161 1-510); conditions: protein: recombinant; tags: N-terminal GST; dsDNA, one strand shown
# Procedure, shortened: as §1
# [3] = target: HSF1 (Homo sapiens, UniProt Q00613 1-529); conditions: protein: recombinant; tags: N-terminal GST; chain copies: 3; dsDNA, one strand shown
# Procedure, shortened: as §1
# [4] = target: T2, SPIC (Homo sapiens, UniProt Q8N5J4 1-248); conditions: protein: recombinant; tags: N-terminal GST; dsDNA, one strand shown
# T2 sequence: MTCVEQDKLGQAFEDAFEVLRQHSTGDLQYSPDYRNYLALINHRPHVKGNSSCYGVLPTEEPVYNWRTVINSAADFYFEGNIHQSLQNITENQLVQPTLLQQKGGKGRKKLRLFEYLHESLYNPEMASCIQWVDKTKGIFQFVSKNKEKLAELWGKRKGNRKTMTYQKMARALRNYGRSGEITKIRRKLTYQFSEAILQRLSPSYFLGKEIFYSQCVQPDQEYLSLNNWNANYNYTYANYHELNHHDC
# Procedure, shortened: as §1
# [5] = target: ELF4 (Homo sapiens, UniProt Q99607 1-663); conditions: protein: recombinant; tags: N-terminal GST; dsDNA, one strand shown
# Procedure, shortened: as §1
# [6] = target: T3, ELK4 (Homo sapiens, UniProt P28324-2 1-405); conditions: protein: recombinant; tags: N-terminal GST; dsDNA, one strand shown
# T3 sequence: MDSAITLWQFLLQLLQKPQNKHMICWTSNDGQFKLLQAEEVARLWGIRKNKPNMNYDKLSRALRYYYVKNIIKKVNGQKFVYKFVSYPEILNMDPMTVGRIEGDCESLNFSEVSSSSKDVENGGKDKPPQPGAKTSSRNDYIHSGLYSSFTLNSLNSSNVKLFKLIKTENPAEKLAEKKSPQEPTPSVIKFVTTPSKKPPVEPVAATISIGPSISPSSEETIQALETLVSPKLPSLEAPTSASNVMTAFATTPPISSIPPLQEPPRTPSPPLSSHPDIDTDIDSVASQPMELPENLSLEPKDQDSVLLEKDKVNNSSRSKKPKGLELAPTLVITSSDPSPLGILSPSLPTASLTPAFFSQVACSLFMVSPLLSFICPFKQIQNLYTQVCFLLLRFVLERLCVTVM
# Procedure, shortened: as §1
# [7] = target: T4, ETV2 (Homo sapiens, UniProt O00321 1-342); conditions: protein: recombinant; tags: N-terminal GST; dsDNA, one strand shown
# T4 sequence: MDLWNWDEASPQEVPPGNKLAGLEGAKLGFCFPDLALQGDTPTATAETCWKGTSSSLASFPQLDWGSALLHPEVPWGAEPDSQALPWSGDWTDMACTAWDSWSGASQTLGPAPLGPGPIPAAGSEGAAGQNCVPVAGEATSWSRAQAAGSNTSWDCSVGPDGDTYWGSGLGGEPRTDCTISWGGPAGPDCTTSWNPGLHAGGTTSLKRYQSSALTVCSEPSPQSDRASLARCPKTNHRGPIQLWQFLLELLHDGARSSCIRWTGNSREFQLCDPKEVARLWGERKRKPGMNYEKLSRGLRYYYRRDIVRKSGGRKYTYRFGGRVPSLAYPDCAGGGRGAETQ
# Procedure, shortened: as §1
# [8] = target: T5, ELF3 (Homo sapiens, UniProt P78545 1-371); conditions: protein: recombinant; tags: N-terminal GST; dsDNA, one strand shown
# T5 sequence: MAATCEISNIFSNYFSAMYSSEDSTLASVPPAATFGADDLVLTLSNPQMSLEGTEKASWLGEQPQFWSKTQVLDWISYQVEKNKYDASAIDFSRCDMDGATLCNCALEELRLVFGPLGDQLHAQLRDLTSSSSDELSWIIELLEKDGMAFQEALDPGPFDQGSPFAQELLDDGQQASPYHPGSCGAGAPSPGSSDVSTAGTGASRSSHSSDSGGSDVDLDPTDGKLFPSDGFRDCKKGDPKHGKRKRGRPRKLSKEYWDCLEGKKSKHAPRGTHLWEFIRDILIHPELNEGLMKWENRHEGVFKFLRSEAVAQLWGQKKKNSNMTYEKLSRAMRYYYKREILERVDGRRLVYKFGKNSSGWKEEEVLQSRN
# Procedure, shortened: as §1
# [9] = target: CRX (Homo sapiens, UniProt O43186 1-299); conditions: protein: recombinant; tags: N-terminal GST; dsDNA, one strand shown
# Procedure, shortened: as §1
# [10] = target: ETV1 (Homo sapiens, UniProt P50549 1-477); conditions: protein: recombinant; tags: N-terminal GST; dsDNA, one strand shown
# Procedure, shortened: as §1
# [11] = target: T6, ERF (Homo sapiens, UniProt P50548 1-548); conditions: protein: recombinant; tags: N-terminal GST; dsDNA, one strand shown
# T6 sequence: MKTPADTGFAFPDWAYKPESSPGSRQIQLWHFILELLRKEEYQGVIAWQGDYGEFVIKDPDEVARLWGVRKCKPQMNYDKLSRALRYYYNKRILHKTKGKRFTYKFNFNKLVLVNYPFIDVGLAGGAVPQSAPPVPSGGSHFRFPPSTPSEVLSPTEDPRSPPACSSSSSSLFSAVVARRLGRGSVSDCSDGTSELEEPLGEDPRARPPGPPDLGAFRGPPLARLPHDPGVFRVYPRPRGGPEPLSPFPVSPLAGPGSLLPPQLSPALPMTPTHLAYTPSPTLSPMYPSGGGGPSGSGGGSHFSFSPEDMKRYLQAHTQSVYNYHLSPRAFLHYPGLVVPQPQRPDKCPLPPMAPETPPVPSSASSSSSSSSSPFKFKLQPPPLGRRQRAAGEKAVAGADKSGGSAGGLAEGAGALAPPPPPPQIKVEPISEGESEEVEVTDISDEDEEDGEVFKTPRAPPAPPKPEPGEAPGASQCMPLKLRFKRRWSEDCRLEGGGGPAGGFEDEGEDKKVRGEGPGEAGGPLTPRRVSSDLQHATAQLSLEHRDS
# Procedure, shortened: as §1
# [12] = target: T7, ETV3L (Homo sapiens, UniProt Q6ZN32 1-361); conditions: protein: recombinant; tags: N-terminal GST; dsDNA, one strand shown
# T7 sequence: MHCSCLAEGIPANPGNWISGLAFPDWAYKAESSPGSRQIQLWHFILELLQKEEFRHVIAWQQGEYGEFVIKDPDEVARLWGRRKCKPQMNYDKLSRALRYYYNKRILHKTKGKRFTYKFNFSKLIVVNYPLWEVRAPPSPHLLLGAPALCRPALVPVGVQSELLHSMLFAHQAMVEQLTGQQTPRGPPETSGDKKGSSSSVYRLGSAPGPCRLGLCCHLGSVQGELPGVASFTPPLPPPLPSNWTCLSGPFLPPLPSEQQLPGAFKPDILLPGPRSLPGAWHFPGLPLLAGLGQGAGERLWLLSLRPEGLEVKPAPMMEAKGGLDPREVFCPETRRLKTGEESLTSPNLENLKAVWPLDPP
# Procedure, shortened: as §1
# [13] = target: T8, ETS2 (Homo sapiens, UniProt P15036 1-469); conditions: protein: recombinant; tags: N-terminal GST; dsDNA, one strand shown
# T8 sequence: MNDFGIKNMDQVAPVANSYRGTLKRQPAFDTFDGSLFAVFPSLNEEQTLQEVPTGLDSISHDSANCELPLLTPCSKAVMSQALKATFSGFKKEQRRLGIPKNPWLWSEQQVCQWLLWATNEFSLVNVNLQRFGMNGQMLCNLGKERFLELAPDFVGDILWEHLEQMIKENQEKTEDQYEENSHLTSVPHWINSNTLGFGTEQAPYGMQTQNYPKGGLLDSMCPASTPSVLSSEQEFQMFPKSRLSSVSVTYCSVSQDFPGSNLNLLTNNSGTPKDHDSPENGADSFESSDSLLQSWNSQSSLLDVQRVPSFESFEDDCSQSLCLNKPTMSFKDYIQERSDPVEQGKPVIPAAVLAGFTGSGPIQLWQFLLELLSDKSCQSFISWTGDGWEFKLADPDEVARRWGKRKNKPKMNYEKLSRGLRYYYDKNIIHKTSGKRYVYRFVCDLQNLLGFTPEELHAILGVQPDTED
# Procedure, shortened: as §1
# [14] = target: T9, SPDEF (Homo sapiens, UniProt O95238 1-335); conditions: protein: recombinant; tags: N-terminal GST; dsDNA, one strand shown
# T9 sequence: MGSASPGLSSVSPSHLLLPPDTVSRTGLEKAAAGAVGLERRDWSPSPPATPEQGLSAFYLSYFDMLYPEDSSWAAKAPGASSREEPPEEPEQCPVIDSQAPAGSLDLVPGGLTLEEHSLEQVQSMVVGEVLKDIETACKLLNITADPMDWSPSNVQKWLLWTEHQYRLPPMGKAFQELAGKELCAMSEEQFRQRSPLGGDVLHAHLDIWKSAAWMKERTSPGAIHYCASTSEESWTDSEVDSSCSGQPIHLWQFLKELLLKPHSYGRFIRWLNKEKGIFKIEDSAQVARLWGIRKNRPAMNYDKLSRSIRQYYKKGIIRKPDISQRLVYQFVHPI
# Procedure, shortened: as §1
# [15] = target: T10, ETV7 (Homo sapiens, UniProt Q9Y603 1-341); conditions: protein: recombinant; tags: N-terminal GST; dsDNA, one strand shown
# T10 sequence: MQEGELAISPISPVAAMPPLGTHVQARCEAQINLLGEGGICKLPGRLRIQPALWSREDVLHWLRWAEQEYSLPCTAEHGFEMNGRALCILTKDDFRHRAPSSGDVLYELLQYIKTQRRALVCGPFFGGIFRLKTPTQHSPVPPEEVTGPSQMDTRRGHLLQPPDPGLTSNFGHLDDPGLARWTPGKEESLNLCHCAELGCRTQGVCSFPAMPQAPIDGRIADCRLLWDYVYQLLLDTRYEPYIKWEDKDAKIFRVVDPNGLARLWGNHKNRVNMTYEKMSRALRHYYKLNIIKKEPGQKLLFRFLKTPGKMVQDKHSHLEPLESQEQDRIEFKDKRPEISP
# Procedure, shortened: as §1
# [16] = target: T11, ELF5 (Homo sapiens, UniProt Q9UKW6-2 1-255); conditions: protein: recombinant; tags: N-terminal GST; dsDNA, one strand shown
# T11 sequence: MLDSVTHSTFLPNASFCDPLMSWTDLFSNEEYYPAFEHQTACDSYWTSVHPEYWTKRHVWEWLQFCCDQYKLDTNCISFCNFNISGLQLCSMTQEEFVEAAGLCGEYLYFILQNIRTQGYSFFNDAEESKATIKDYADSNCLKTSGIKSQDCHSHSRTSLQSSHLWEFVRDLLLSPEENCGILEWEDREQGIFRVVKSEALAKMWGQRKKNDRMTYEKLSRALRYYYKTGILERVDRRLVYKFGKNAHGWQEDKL
# Procedure, shortened: as §1
# [17] = target: T12, ETV3 (Homo sapiens, UniProt P41162-2 1-143); conditions: protein: recombinant; tags: N-terminal GST; dsDNA, one strand shown
# T12 sequence: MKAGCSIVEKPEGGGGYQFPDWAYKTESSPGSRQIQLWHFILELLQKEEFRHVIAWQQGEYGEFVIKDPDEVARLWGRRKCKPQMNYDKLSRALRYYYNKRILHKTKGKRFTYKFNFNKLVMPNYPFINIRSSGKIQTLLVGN
# Procedure, shortened: as §1
# [18] = target: ETV6 (Homo sapiens, UniProt P41212 1-452); conditions: protein: recombinant; tags: N-terminal GST; dsDNA, one strand shown
# Procedure, shortened: as §1
# Chain of HSF1 (Q00613 whole entry): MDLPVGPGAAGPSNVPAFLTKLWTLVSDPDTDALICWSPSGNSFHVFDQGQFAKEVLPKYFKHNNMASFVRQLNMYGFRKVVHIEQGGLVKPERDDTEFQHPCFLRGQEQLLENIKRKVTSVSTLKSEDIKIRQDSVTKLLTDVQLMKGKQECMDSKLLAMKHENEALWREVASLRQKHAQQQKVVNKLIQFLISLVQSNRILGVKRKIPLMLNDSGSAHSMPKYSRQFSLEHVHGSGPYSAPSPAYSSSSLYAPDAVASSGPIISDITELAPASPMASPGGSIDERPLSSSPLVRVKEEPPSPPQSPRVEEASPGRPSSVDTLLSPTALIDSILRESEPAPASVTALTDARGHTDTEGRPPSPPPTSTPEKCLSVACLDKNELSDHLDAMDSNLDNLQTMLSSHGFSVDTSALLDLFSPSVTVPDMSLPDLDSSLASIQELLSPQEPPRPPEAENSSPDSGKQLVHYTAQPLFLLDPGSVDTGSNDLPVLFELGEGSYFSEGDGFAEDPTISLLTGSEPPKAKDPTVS
# Chain of ETV6 (P41212 whole entry): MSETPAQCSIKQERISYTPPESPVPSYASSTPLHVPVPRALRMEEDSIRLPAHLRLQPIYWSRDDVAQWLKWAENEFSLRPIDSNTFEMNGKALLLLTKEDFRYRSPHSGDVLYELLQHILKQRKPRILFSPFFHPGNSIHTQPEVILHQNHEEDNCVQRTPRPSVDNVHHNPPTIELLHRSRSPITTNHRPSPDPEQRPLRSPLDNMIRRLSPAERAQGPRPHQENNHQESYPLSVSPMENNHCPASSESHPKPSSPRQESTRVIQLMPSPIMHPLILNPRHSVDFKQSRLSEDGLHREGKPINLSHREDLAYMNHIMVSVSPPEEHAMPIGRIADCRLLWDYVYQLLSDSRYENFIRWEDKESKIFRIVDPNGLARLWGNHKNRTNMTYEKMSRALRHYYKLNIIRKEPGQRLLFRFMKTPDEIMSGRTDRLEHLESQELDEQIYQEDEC
# Chain of ETV1 (P50549 whole entry): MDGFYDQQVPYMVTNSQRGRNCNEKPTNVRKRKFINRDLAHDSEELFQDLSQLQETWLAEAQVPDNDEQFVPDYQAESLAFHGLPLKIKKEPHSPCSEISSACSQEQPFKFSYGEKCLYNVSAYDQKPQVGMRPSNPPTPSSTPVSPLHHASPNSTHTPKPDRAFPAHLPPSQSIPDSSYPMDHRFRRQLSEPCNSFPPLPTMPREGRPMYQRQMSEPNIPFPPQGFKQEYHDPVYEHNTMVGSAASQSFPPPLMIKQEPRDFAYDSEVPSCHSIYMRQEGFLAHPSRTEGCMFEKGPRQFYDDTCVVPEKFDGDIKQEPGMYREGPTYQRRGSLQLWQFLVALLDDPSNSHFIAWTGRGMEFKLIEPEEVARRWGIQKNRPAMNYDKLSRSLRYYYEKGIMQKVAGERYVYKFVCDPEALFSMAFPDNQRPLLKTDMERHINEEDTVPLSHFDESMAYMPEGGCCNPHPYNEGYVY
# Chain of CRX (O43186 whole entry): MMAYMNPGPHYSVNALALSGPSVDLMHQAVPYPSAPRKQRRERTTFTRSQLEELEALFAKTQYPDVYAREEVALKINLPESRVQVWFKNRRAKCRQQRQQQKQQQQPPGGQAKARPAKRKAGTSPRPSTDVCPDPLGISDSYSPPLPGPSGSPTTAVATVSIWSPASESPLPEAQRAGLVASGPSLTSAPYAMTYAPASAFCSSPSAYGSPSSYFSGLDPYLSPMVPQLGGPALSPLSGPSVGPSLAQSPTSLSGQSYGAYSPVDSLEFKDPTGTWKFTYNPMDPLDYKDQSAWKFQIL
# Chain of ELF4 (Q99607 whole entry): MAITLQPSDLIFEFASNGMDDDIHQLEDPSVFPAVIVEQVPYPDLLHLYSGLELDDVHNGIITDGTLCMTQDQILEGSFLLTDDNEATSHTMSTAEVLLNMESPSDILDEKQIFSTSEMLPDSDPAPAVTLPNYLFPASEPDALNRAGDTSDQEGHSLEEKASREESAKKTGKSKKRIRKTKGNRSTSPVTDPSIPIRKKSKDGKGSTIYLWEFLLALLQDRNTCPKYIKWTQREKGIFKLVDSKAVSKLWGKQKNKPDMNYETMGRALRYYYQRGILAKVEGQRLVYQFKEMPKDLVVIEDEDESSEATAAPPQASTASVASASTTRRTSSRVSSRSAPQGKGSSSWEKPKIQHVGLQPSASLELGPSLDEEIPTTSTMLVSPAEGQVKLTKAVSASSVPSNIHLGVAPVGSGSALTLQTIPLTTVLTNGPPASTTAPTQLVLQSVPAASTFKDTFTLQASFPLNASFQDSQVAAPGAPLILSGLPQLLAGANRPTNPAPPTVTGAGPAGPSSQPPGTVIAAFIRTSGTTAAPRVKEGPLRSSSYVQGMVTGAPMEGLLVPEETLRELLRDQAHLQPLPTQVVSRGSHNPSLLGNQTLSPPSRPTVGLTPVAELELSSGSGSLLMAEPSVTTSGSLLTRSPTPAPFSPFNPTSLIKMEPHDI
# Chain of ETV5 (P41161 whole entry): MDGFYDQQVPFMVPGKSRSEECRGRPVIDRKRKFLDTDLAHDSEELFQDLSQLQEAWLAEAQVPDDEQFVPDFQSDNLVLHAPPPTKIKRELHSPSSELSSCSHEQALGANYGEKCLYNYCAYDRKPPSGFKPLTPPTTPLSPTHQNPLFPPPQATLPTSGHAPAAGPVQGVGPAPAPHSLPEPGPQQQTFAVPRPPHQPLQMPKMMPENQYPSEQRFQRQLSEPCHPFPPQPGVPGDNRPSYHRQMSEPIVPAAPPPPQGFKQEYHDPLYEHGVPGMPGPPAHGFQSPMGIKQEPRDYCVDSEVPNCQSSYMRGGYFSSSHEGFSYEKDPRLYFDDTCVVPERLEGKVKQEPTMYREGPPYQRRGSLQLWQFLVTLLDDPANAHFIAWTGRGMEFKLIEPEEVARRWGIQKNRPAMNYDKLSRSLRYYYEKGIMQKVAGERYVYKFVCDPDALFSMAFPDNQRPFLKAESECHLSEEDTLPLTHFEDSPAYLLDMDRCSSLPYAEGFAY
sequence,measurement,setting,value
CTACTG,binding signal,[1],"1.33 fold enrichment (6-mer frequency, TF over GST control)"
same,binding signal,[2],"1.35 fold enrichment (6-mer frequency, TF over GST control)"
same,binding signal,[3],"1.24 fold enrichment (6-mer frequency, TF over GST control)"
same,binding signal,[4],"1.32 fold enrichment (6-mer frequency, TF over GST control)"
same,binding signal,[5],"1.26 fold enrichment (6-mer frequency, TF over GST control)"
same,binding signal,[6],"1.26 fold enrichment (6-mer frequency, TF over GST control)"
same,binding signal,[7],"1.4 fold enrichment (6-mer frequency, TF over GST control)"
same,binding signal,[8],"1.3 fold enrichment (6-mer frequency, TF over GST control)"
same,binding signal,[9],"1.08 fold enrichment (6-mer frequency, TF over GST control)"
same,binding signal,[10],"1.3 fold enrichment (6-mer frequency, TF over GST control)"
same,binding signal,[11],"1.4 fold enrichment (6-mer frequency, TF over GST control)"
same,binding signal,[12],"1.37 fold enrichment (6-mer frequency, TF over GST control)"
same,binding signal,[13],"1.34 fold enrichment (6-mer frequency, TF over GST control)"
same,binding signal,[14],"1.21 fold enrichment (6-mer frequency, TF over GST control)"
same,binding signal,[15],"1.26 fold enrichment (6-mer frequency, TF over GST control)"
same,binding signal,[16],"1.32 fold enrichment (6-mer frequency, TF over GST control)"
same,binding signal,[17],"1.16 fold enrichment (6-mer frequency, TF over GST control)"
same,binding signal,[18],"1.24 fold enrichment (6-mer frequency, TF over GST control)"
